Experimental data: PubChem BioAssay (Tox21)
Records with an inconclusive call do not appear. Calls of active or inactive are those of the source. Unless noted, the call rests on the fitted dose curve; in most records, active means well fitted curve in the direction sought with a large enough effect in the repeat runs; inconclusive means weak or mixed curves; inactive means no such curve, though single readings can be large; an effect the other way counts as inactive or inconclusive.

Legend:
[1] = qHTS assay to identify small molecule antagonists of the progesterone receptor (PR) signaling pathway - cell viability counter screen (AID 1346798); further: nearly all actives have a fitted effect of over 50% in size; further: potency means the concentration at half of the fitted maximal effect; on activity change, negative = cytotoxicity: series mostly up to about 92 µM
Outline: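 ATP content as viability readout: CellTiter-Glo luminescence, 30 min room temperature, in PR-UAS-bla HEK293T cells after 16 hr compound/R5020 treatment at 37C and 5% CO2.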

[2] = qHTS assay to identify small molecule agonists of the progesterone receptor (PR) signaling pathway - cell viability counter screen (AID 1346799; calls by dose curve; further: nearly all actives have a fitted effect of over 45% in size; further: potency means the concentration at half of the fitted maximal effect)
Outline: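 Cytotoxicity in PR-bla HEK293T cells: 16 h compound, 37C; CellTiter-Glo added post-FRET read; luminescence after 30 min RT.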

[3] = qHTS assay to identify small molecule antagonists of the TGF-beta/Smad signaling pathway - cell viability counter screen (AID 1346824); further: nearly all actives have a fitted effect of over 50% in size
Outline: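 SBE-bla HEK 293T cells, incubated overnight, then compound plus 0.25 ng/mL TGF-beta1 (stock added) for 5 hr at 37 C. Viability was read in the same wells by CellTiter-Glo luminescence after 30 min at room temperature.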

[4] = qHTS assay to identify small molecule agonists of the TGF-beta/Smad signaling pathway - cell viability counter screen (AID 1346829); further: top concentration of the series differs between compounds; nearly all actives have a fitted effect of over 45% in size
Outline: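 Same-well cytotoxicity: CellTiter-Glo added after the 2 hr room-temperature beta-lactamase substrate step, luminescence measured 30 min later; cells had 5 hr of compound at 37 C.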

[5] = qHTS assay to identify small molecule agonists of the TGF-beta/Smad signaling pathway (AID 1346859; active means well fitted activation curve with a large enough effect in the signal ratio in the repeat runs, not every such curve was filed as active; the % refers to the signal ratio; further: series mostly up to about 77 µM)
Outline: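 Stable Smad binding element-beta-lactamase HEK 293T cells; 5 hr compound exposure at 37 C under 5% CO2; 2 hr room-temperature substrate step; fluorescence excited at 405 nm, collected at 460 nm and 530 nm.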

[6] = target: Thyrotropin-releasing hormone receptor (Homo sapiens) (UniProt P34981); test: qHTS assay to identify small molecule antagonists of the thyrotropin-releasing hormone receptor (TRHR) signaling pathway (AID 1346877; active means well fitted inhibition curve with a large enough effect in the repeat runs, not every such curve was filed as active; further: series mostly up to about 51 µM)
Outline: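 Cells (TRHR-HEK293) are plated and kept 18 h at 37 °C/5% CO2. A calcium-sensitive dye is added for 2 h, compound follows for 5 min at room temperature, and TRH is then given at 1 nM final.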

[7] = target: Thyrotropin-releasing hormone receptor (Homo sapiens) (UniProt P34981); test: qHTS assay to identify small molecule agonists of the thyrotropin-releasing hormone receptor (TRHR) signaling pathway (AID 1346891; calls by dose curve;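 further: HEK293 cells expressing TRHR with calcium dye readout; series mostly up to about 58 µM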)
Outline: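 In 1536-format, 1500 TRHR-Hek293 cells per well grew 18 h, took up calcium dye for 2 h at 37 °C, received compound, and were read kinetically; 15-point titrations, triplicates.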

[8] = Caspase-3/7 induction in HepG2 cells by small molecules, qHTS assay (AID 1346978); further: nearly all actives have a fitted effect of over 15% in size
Outline: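 Wild-type HepG2 cells, 2,000/well, settled 5 hr at 37 C and 5% CO2, then compound-treated for 17 hr; caspase-3/7 activity read by luminescent Caspase-Glo 3/7 after 30 min at room temperature.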

[9] = Caspase-3/7 induction in CHO-K1 cells by small molecules, qHTS cell viability counter screen (AID 1346979); further: nearly all actives have a fitted effect of over 35% in size; further: potency means the concentration at half of the fitted maximal effect
Outline: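 To flag cytotoxic compounds, treated CHO-K1 wild-type cells were given CellTiter-Fluor at 16hr and read fluorescently after 1hr at 37C; the caspase-3/7 luminescence was measured in these same wells.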

[10] = Human pregnane X receptor (PXR) small molecule agonists, qHTS cell viability counter screen (AID 1346977); further: nearly all actives have a fitted effect of over 50% in size; further: potency means the concentration at half of the fitted maximal effect
Outline: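 Readout is CellTiter-Fluor fluorescence from PXR-Luc HepG2 cells. Plated cells rested 5hr, then were treated with compounds for 24hr at 37C and 5% CO2, with reagent present during the last hour.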
On the % scale 0 is the no-effect control and ±100 the full control effect.

Sequence of Thyrotropin-releasing hormone receptor (Homo sapiens) (P34981 whole entry, looked up): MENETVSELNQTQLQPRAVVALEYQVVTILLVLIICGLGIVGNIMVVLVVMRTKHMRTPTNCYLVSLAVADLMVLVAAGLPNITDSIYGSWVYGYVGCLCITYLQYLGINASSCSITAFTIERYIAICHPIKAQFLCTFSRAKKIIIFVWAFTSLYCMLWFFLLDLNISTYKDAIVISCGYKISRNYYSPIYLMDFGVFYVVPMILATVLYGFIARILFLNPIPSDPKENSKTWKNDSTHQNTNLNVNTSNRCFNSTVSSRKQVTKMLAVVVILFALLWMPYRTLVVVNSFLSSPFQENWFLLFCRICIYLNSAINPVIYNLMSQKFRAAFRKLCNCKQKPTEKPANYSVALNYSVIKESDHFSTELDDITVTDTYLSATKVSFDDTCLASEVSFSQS

CC(C)NCC(O)COc1ccc(CC(N)=O)cc1 (configuration not stated)
inactive: Potency [1] | Potency [2] | Potency [3] | Potency [4] | outcome [5] | outcome [6] | Potency [7] | outcome [8] | Potency [9]

C1CCC2OC2C1 (configuration not stated)
inactive: Potency [1] | Potency [2] | Potency [3] | Potency [4] | outcome [5] | outcome [6] | outcome [8] | Potency [9]

CN1CCC[C@@H]1c1cccnc1
inactive: Potency [1] | Potency [2] | Potency [3] | Potency [4] | outcome [5] | outcome [6] | Potency [7] | outcome [8] | Potency [9]

CCCCCc1ccc(N)cc1
inactive: Potency [1] | Potency [2] | Potency [3] | Potency [4] | outcome [5] | Potency [7] | Potency [10] | outcome [8]

CCN(CC)CCc1nc(-c2ccccc2)no1
inactive: Potency [1] | Potency [2] | Potency [3] | Potency [4] | outcome [5] | outcome [6] | Potency [10] | outcome [8] | Potency [9]

FC(F)(F)C(F)(F)C(F)(F)C(F)(F)C(F)(F)C(F)(F)CCI
inactive: Potency [1] | Potency [2] | Potency [3] | Potency [4] | outcome [5] | outcome [6] | Potency [10] | outcome [8] | Potency [9]

CCOc1ccc(NC(=O)CC(C)=O)cc1
inactive: Potency [1] | Potency [2] | Potency [3] | Potency [4] | outcome [5] | Potency [10] | outcome [8] | Potency [9]

CC(C(=O)O)c1ccc(C(=O)c2ccccc2)s1 (configuration not stated)
inactive: Potency [1] | Potency [2] | Potency [3] | Potency [4] | outcome [6] | Potency [7] | Potency [10] | outcome [8] | Potency [9]

CCOC(=O)[C@H](CCc1ccccc1)N[C@H]1CCc2ccccc2N(CC(=O)O)C1=O
inactive: Potency [3] | Potency [4] | outcome [6] | Potency [7]
active: Potency [1] 21.1 µM | Potency [2] 21.1 µM | Potency [10] 26.6 µM | Potency [9] 23.7 µM

CCOC(=O)CC(=O)c1cc(F)c(Cl)nc1Cl
inactive: Potency [1] | Potency [2] | Potency [3] | Potency [4] | outcome [5] | Potency [10] | outcome [8] | Potency [9]

CC1=CCC(C(C)C)C=C1 (configuration not stated)
inactive: Potency [1] | Potency [2] | Potency [3] | Potency [4] | outcome [5] | Potency [10] | outcome [8] | Potency [9]

O=C(CCN1CCN2CCCC2C1)N1c2ccccc2Sc2ccc(Cl)cc21 (configuration not stated)
inactive: activity change, negative = cytotoxicity [1] -27.7% [at 18.9 µM] | activity change, negative = cytotoxicity [2] -27.9% [at 19 µM] | viability change, negative = cytotoxic [3] 0.3% [at 15.8 µM] | activity change, negative = cytotoxicity [4] -3.72% [at 15.8 µM] | activation [5] -2.07% [at 15.8 µM] | caspase activation [8] 1.09% [at 19 µM] | activity change, negative = cytotoxicity [9] -16.9% [at 19 µM]

CC(=O)Nc1ccc(/C=N/NC(N)=S)cc1
inactive: Potency [1] | Potency [2] | Potency [3] | Potency [4] | outcome [5] | outcome [8] | Potency [9]

CC(C)NCC(O)c1cc(O)cc(O)c1 (configuration not stated)
inactive: Potency [1] | Potency [2] | Potency [3] | Potency [4] | outcome [5] | outcome [8] | Potency [9]

S=C(S)NCCNC(=S)S
inactive: Potency [1] | Potency [2] | Potency [3] | Potency [4] | outcome [5] | Potency [10] | outcome [8] | Potency [9]

O=C(CC(=O)c1ccccc1)c1ccccc1
inactive: Potency [1] | Potency [2] | Potency [3] | Potency [4] | outcome [5] | outcome [8]

CC[C@]12CCCN3CCc4c(n(c5ccccc45)C(=O)C1)[C@@H]32
inactive: Potency [1] | Potency [2] | Potency [3] | Potency [4] | outcome [5] | Potency [10] | outcome [8]
active: Potency [9] 26.6 µM

CC(C)c1cccc(C(C)C)c1NC(=O)NS(=O)(=O)c1cc(C(C)(C)O)co1
inactive: Potency [1] | Potency [2] | Potency [3] | Potency [4] | outcome [5] | outcome [8] | Potency [9]

CCCCCCCCCC=O
inactive: Potency [1] | Potency [2] | Potency [3] | Potency [4] | outcome [6] | Potency [7] | Potency [10] | outcome [8] | Potency [9]

C[C@H](CCC(=O)O)[C@H]1CC[C@H]2[C@@H]3[C@H](O)C[C@@H]4C[C@H](O)CC[C@]4(C)[C@H]3CC[C@]12C
inactive: Potency [1] | Potency [2] | Potency [3] | Potency [4] | outcome [6] | Potency [7] | Potency [10]

CCN(CC)C(C)CN1c2ccccc2Sc2ccccc21 (configuration not stated)
inactive: Potency [1] | Potency [2] | Potency [3] | Potency [4] | outcome [5] | Potency [10] | outcome [8] | Potency [9]

OCCC1CCCCN1 (configuration not stated)
inactive: Potency [1] | Potency [2] | Potency [3] | Potency [4] | outcome [5] | Potency [10] | outcome [8]

O=C(O)c1cn(C2CC2)c2cc(Cl)c(F)cc2c1=O
inactive: Potency [1] | Potency [2] | Potency [3] | Potency [4] | Potency [7] | Potency [10] | outcome [8] | Potency [9]

O=c1[nH]cnc2ccccc12
inactive: Potency [1] | Potency [2] | Potency [3] | Potency [4] | outcome [5] | Potency [10] | outcome [8]

CCCCCCCCC(CO)CCCCCC (configuration not stated)
inactive: Potency [1] | Potency [2] | Potency [3] | Potency [4] | outcome [5] | outcome [8] | Potency [9]

Nc1nc(N)c(-c2ccccc2)s1
inactive: Potency [1] | Potency [2] | Potency [3] | Potency [4] | outcome [5] | Potency [10] | outcome [8]

Cc1ccc(C(N)=O)cc1N
inactive: Potency [1] | Potency [2] | Potency [3] | Potency [4] | outcome [5] | outcome [8] | Potency [9]

OC(CCN1CCCCC1)(c1ccccc1)C1CCCCC1 (configuration not stated)
inactive: Potency [1] | Potency [2] | Potency [3] | Potency [4] | outcome [8] | Potency [9]

CCN(CC)CCOc1ccc2c(c1)C(=O)c1cc(OCCN(CC)CC)ccc1-2
inactive: Potency [3] | Potency [4] | outcome [5] | outcome [8]
active: Potency [1] 13.3 µM | Potency [2] 16.8 µM | Potency [10] 13.3 µM | Potency [9] 26.6 µM

N=C(N=C(N)N)N1CCOCC1
inactive: Potency [1] | Potency [2] | Potency [3] | Potency [4] | outcome [5] | Potency [10] | outcome [8] | Potency [9]
